Inconclusive results are not listed. The source holds several records for some structures; these can differ, active in one and inactive in another. The source made the active and inactive calls. Rule for the calls, unless noted: active = hit-call score of the fitted dose curve at least 0.9, where 1 is the maximum; inactive = score below 0.9.
What was measured:
[1] = TOX21_p53_BLA_p2_viability: Viability Assessment in the Tox21 HCT-116 p53 Agonism Beta-lactamase Assay, Phase 2 (AID 2283591; active = hit-call score of the fitted dose curve at least 0.9, where 1 is the maximum;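 note: compound exposure lasted 16 h at 37 °C; actives lower the ATP signal meaning cytotoxicity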)
Method in brief: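 Cytotoxicity readout: CellTiter-Glo ATP luminescence, 30 min at room temperature, after the beta-lactamase read. Cells were HCT116 exposed 16 h at 37C to compounds pin-transferred at 217-fold dilution from DMSO stocks.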

[2] = target: Cellular tumor antigen p53 (Homo sapiens) (UniProt P04637); experiment: TOX21_p53_BLA_p2_ratio: Tox21 HCT-116 p53 Agonism Beta-lactamase Assay, Ratio, Phase 2 (AID 2283592; active = hit-call score of the fitted dose curve at least 0.9, where 1 is the maximum)
Chain of Cellular tumor antigen p53 (Homo sapiens) (P04637 whole entry, looked up): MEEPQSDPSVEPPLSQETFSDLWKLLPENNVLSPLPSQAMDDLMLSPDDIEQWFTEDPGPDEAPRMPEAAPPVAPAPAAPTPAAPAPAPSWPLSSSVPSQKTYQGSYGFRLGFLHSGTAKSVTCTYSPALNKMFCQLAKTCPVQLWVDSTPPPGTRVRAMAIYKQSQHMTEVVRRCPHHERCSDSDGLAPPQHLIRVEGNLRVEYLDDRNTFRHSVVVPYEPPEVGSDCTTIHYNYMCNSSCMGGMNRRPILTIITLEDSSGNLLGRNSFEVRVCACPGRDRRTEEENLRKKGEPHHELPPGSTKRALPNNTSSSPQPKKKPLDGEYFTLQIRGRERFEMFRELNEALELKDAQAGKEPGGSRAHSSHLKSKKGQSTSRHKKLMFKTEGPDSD
Method in brief: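 DMSO-normalized, positive-direction endpoint derived from the 460 nm/530 nm FRET ratio in HCT116 p53 beta-lactamase reporter cells exposed 16 h at 37C and loaded with CCF4-AM for 2 h.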

[3] = TOX21_p53_BLA_p3_viability: Viability Assessment in the Tox21 HCT-116 p53 Agonism Beta-lactamase Assay, Phase 3 (AID 2283593; active = hit-call score of the fitted dose curve at least 0.9, where 1 is the maximum;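 note: cells exposed to compound for 16 h before reading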)
Method in brief: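 Cellular ATP was quantified by CellTiter-Glo luminescence, read after 30 min at room temperature. Beforehand, HCT116 cells (4000/well) received compound 5 h post-seeding, 217-fold diluted from DMSO, then incubated 16 h at 37C.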

[4] = target: Cellular tumor antigen p53 (Homo sapiens) (UniProt P04637); experiment: TOX21_p53_BLA_p3_ratio: Tox21 HCT-116 p53 Agonism Beta-lactamase Assay, Ratio, Phase 3 (AID 2283596; active = hit-call score of the fitted dose curve at least 0.9, where 1 is the maximum)
Method in brief: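 Cells were seeded at 4000/well, rested 5 h at 37C, then dosed with DMSO compound solutions (217-fold dilution) for 16 h. CCF4-AM substrate was loaded for 2 h at room temperature, and the 460/530 nm emission ratio was fitted for gain of signal versus DMSO.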

[5] = TOX21_p53_BLA_p4_viability: Viability Assessment in the Tox21 HCT-116 p53 Agonism Beta-lactamase Assay, Phase 4 (AID 2283597; active = hit-call score of the fitted dose curve at least 0.9, where 1 is the maximum;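 note: hits lower the luminescence signal meaning cytotoxicity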)
Method in brief: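 In this multiplexed secondary endpoint, HCT116 cells (4000 per well, compound at 5 h, 16 h treatment) received CellTiter-Glo after the beta-lactamase read. Luminescence after 30 min RT reflects ATP, and falling signal marks cytotoxicity.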

[6] = TOX21_p53_BLA_p5_viability: Viability Assessment in the Tox21 HCT-116 p53 Agonism Beta-lactamase Assay, Phase 5 (AID 2283600; active = hit-call score of the fitted dose curve at least 0.9, where 1 is the maximum)
Method in brief: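 Here cell health was gauged by ATP levels in wells holding 4000 cells, each treated 16 h with DMSO-delivered compounds at 217-fold dilution; reduced luminescence marked toxicity.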

[7] = target: Cellular tumor antigen p53 (Homo sapiens) (UniProt P04637); experiment: TOX21_p53_BLA_p4_ratio: Tox21 HCT-116 p53 Agonism Beta-lactamase Assay, Ratio, Phase 4 (AID 2283601; active = hit-call score of the fitted dose curve at least 0.9, where 1 is the maximum)
Method in brief: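 Signal is the blue/green (460nm/530nm) ratio of cleaved versus uncleaved CCF4-AM substrate, read after 2 h substrate loading. Cells were HCT116 carrying the p53-responsive beta-lactamase reporter, dosed 16 h at 37C, 5% CO2; CellTiter-Glo measured in parallel.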

[8] = CCTE_Shafer_MEA_dev_firing_rate_mean: CCTE's Neural Network Formation Assay for Mean Firing Rate, Shafer Lab (AID 2284031)
Method in brief: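 Steps: seed rat cortical cells (1.5 x 10^5/well) with laminin on PEI-coated MEA; dose day 0; record DIV 5/7/9/12, full media and compound exchange after DIV 5 and 9 recordings; compute well-mean firing rate AUC.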

[9] = CCTE_Shafer_MEA_dev_per_burst_spike_percent: CCTE's Neural Network Formation Assay for Percent of Spikes in a Burst, Shafer Lab (AID 2284032)
Method in brief: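 Value is trapezoidal AUC over recordings on days 5, 7, 9 and 12 of the well-mean fraction of spikes falling in single-electrode bursts; rat cortical cultures exposed continuously from plating, treatment renewed DIV 5 and 9, fitted downward against DMSO.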

[10] = CCTE_Shafer_MEA_dev_burst_rate: CCTE's Neural Network Formation Assay for Burst Rate, Shafer Lab (AID 2284042)
Method in brief: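 Primary rat cortical neurons on PEI-coated 48-well MEA plates (laminin added with cells at plating) (16 electrodes/well), exposed from plating to day 12, dosing renewed at DIV 5 and 9. Burst rate averaged over active electrodes, recorded DIV 5, 7, 9, 12, summarized as AUC; loss versus DMSO.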

[11] = CCTE_Shafer_MEA_dev_per_burst_interspike_interval: CCTE's Neural Network Formation Assay for Burst Interspike Interval, Shafer Lab (AID 2284044)
Method in brief: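 Spontaneous activity of maturing rat cortical networks is recorded on DIV 5, 7, 9 and 12 under chronic compound exposure beginning at plating. Endpoint: burst interspike interval well-mean, collapsed into trapezoidal AUC and fitted in the negative direction relative to DMSO.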

[12] = CCTE_Shafer_MEA_dev_burst_duration_mean: CCTE's Neural Network Formation Assay for Mean Burst Duration, Shafer Lab (AID 2284045);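 for AC50: curve fitted for loss meaning shorter burst duration than DMSO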
Method in brief: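 Mean single-electrode burst duration (first to last spike), averaged over bursting electrodes per well, then integrated as area-under-curve across recordings at days 5, 7, 9 and 12. Rat cortical cultures on MEAs, compound present from plating, refreshed at feeds.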

[13] = CCTE_Shafer_MEA_dev_interburst_interval_mean: CCTE's Neural Network Formation Assay for Mean Interburst Interval, Shafer Lab (AID 2284046);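 note: well-mean interburst interval of bursting electrodes as AUC over four recording days; curve fitted for decrease in interburst interval relative to DMSO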
Method in brief: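 Recordings on days 5, 7, 9 and 12 give well-mean interburst interval across actively bursting electrodes, summarized as area under the curve. Cultures: rat cortical neurons, continuous exposure from day 0, compound renewed at feeds; decrease analyzed versus DMSO.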

[14] = CCTE_Shafer_MEA_dev_inter_network_spike_interval_mean: CCTE's Neural Network Formation Assay for Mean Inter-network Spike Interval, Shafer Lab (AID 2284047)
Method in brief: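 Primary rat cortical neurons on 16-electrode MEA wells, exposed from plating day 0 through DIV 12, compound renewed at DIV 5 and 9 media changes. Mean interval between network-spike peaks recorded DIV 5, 7, 9, 12; collapsed as trapezoidal AUC, fitted downward versus DMSO.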

[15] = CCTE_Shafer_MEA_dev_network_spike_number: CCTE's Neural Network Formation Assay for Number of Network Spikes, Shafer Lab (AID 2284048);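 note: synchronized bursts across electrodes counted on days 5 7 9 12 and integrated as AUC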
Method in brief: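 Number of network spikes (coordinated firing across electrodes) recorded on days 5, 7, 9 and 12 and summarised as area under the curve. Rat cortical cultures on MEA, continuous compound exposure with full medium/treatment exchange at DIV 5 and 9.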

[16] = CCTE_Shafer_MEA_dev_network_spike_peak: CCTE's Neural Network Formation Assay for Mean Number of Electrodes in Network Spike, Shafer Lab (AID 2284049)
Method in brief: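 Rat cortical primary culture, 1.5 x 10^5 cells/well, 48-well MEA (16 electrodes/well). Dosing day 0 through DIV 12, full media/compound exchange DIV 5, 9. AxIS adaptive spike detection; AUC over days 5/7/9/12; loss-of-signal vs DMSO.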

[17] = CCTE_Shafer_MEA_dev_spike_duration_mean: CCTE's Neural Network Formation Assay for Mean Spike Duration, Shafer Lab (AID 2284051);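 note: mean network spike duration pooled as area under curve over DIV 5 to 12 recordings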
Method in brief: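 Primary rat cortical neurons on 16-electrode MEA wells (PEI-coated, laminin in plating drop), exposed from plating through DIV 12 with compound renewed at DIV 5 and 9. Mean network-spike duration recorded DIV 5, 7, 9, 12; trapezoidal AUC across days, DMSO baseline.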

[18] = CCTE_Shafer_MEA_dev_network_spike_duration_std: CCTE's Neural Network Formation Assay for Standard Deviation of Network Spike Duration, Shafer Lab (AID 2284052);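 note: hits are decreases in network spike duration SD versus DMSO vehicle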
Method in brief: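 Primary rat cortical neurons on PEI-coated 16-electrode MEA wells, exposed from plating day 0 through day 12 with compound renewed at DIV 5 and 9. Network spike duration SD recorded on days 5, 7, 9, 12, collapsed as trapezoidal AUC; loss-of-signal fit versus DMSO.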

[19] = CCTE_Shafer_MEA_dev_per_network_spike_spike_number_mean: CCTE's Neural Network Formation Assay for Mean Number of Spikes in a Network Spike, Shafer Lab (AID 2284053)
Method in brief: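 Primary rat cortical neurons on 48-well, 16-electrode MEA plates were exposed from plating to DIV 12, with dosing renewed on DIV 5 and 9. Spikes per network spike (0.05 s peak window) were recorded on DIV 5, 7, 9 and 12 and collapsed as trapezoidal AUC versus DMSO.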

[20] = CCTE_Shafer_MEA_dev_per_network_spike_spike_percent: CCTE's Neural Network Formation Assay for Percent of Spikes in a Network Spike, Shafer Lab (AID 2284054)
Method in brief: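 Metric: fraction of spikes falling in a 0.05 s window at network-spike peaks. Recordings were made on days 5, 7, 9 and 12 and collapsed by trapezoidal AUC. Cultures were rat cortical neurons on MEA plates, dosed continuously from plating, re-dosed at media changes.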

[21] = CCTE_Shafer_MEA_dev_LDH: CCTE's Lactate Dehydrogenase Assay for Cytotoxicity in the Neural Network Formation Assay, Shafer Lab (AID 2284068; active = hit-call score of the fitted dose curve at least 0.9, where 1 is the maximum;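 note: exposure for twelve days from plating with re-dosing on DIV 5 and 9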)
Method in brief: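 Primary rat cortical neurons were plated on PEI/laminin MEA plates and exposed from day 0 for twelve days, with compound renewed at DIV 5 and 9. Cytotoxicity was determined by spectrophotometric LDH assay relative to DMSO.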

[22] = CCTE_Shafer_MEA_dev_AB: CCTE's Alamar Blue Assay for Cytotoxicity in the Neural Network Formation Assay, Shafer Lab (AID 2284083; active = hit-call score of the fitted dose curve at least 0.9, where 1 is the maximum;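 note: twelve days of exposure from plating with re-dosing on DIV 5 and 9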)
Method in brief: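 Primary rat cortical neurons on PEI-coated 48-well MEA plates, 1.5 x 10^5 cells/well in laminin drop; compound exposure from day 0 of plating for twelve days, renewed at medium changes on DIV 5 and 9. Viability read as resazurin reduction by fluorescence, relative to DMSO.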

[23] = CCTE_Shafer_MEA_dev_mutual_information_norm: CCTE's Neural Network Formation Assay for Mutual Information Normalization, Shafer Lab (AID 2284091)
Method in brief: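 Shared information across electrodes, tracked on days 5, 7, 9 and 12 of network development and collapsed as trapezoidal area under the curve. Rat cortical cultures were treated continuously from plating, with treatment renewed at feeds on DIV 5 and 9; DMSO baseline, negative-direction fit.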

[24] = CCTE_Shafer_MEA_dev_correlation_coefficient_mean: CCTE's Neural Network Formation Assay for Mean Correlation Coefficient, Shafer Lab (AID 2284093)
Method in brief: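 Spontaneous activity recorded on days 5, 7, 9 and 12 post-plating; pairwise spike correlations are averaged across active electrodes and collapsed to an area-under-curve. Rat cortical cultures are dosed from plating through 12 days, with compound renewed at media changes.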

[25] = IUF_NPC1b_proliferation_BrdU_72hr: Leibniz Research Institute for Environmental Medicine (IUF) 72-hour Neural Progenitor Cell Bromodeoxyuridine (BrdU) Proliferation Assay (NPC1b) (AID 2284207)
Method in brief: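 Human fetal cortex-derived (GW 16-19) neural progenitor spheres, 0.25-0.35 mm, one per well in EGF/FGF proliferation medium, exposed to compound for 72 h at 37C, pH 7.2-7.6. BrdU incorporation over the final 16 h read by luminescence ELISA, relative to DMSO.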

[26] = IUF_NPC1a_proliferation_area_72hr: Leibniz Research Institute for Environmental Medicine (IUF) 72-hour Neural Progenitor Cell Proliferation Area Assay (NPC1a) (AID 2284208)
Method in brief: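 Measured in 3D suspension: each well held one primary hNPC sphere grown with EGF and FGF at pH 7.2-7.6. Compound stayed on for 72 h, then area was imaged; spheres lacking growth factors defined reduced proliferation.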

[27] = IUF_NPC1_viability_72hr: Viability Assessment at 72 hours in the Leibniz Research Institute for Environmental Medicine (IUF) Neural Progenitor Cell Proliferation Assay (NPC1) (AID 2284209)
Method in brief: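 Spheres of primary human neural progenitors were plated singly in proliferation medium and treated for 72 h. Mitochondrial reduction of resazurin was then measured by fluorescence and analysed against DMSO controls.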

Measured: AC50

C[C@H](CS)C(=O)N1CCC[C@H]1C(=O)O
inactive: [1] | [2] | [3] | [4] | [5] | [6] | [7] | [8] | [9] | [10] | [11] | [12] | [13] | [14] | [15] | [16] | [17] | [18] | [19] | [20] | [21] | [22] | [23] | [24] | [25] | [26] | [27]
active: [12] 21.6 µM

Reference: PubChem BioAssay (EPA / NIEHS)
